Compounds with a hit are over-represented: about 7.5% of the library has one in this group of screens.
SMN2 splice up: enhancers of SMN2 splice variant expression | 2.8% of 210,000 active | AID 1458 | Potency, µM (titrated, usually from 46.1 µM), most hits filed as activators | HEK293 SMN2-luciferase splicing reporter, luminescence, 30-36 h; note: nearly all actives have a fitted effect of over 55% in size
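qHTS luciferase splicing reporter: luminescence rises when SMN2 exon 7 is included in transfected HEK293 cells. Compound exposure lasted 30-36 h at 37C, with 4.5 mM final sodium butyrate as control, followed by a ONE-Glo read.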
NPC1 promoter act: activates the NPC1 promoter; 2.4% of 320,000 active; Potency, µM (doses to about 9.22 µM), hits mostly activators; Huh7 NPC1 promoter luciferase reporter, 24 h; note: nearly all actives have a fitted effect of over 60% in size
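In 1536-well qHTS, Huh7 cells harboring an NPC1 promoter–luciferase construct received compound for 24 h; activation was quantified by luminescence following luciferase reagent addition.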
ELG1 genotoxic: induces genotoxicity in HEK293T cells with luciferase-tagged ELG1 | AID 504466 | 1.3% of 330,000 active | Potency, µM (series often up to 46 µM), usual class: activators | HEK293T ELG1-luciferase reporter, luminescence, 16 h; note: nearly all actives have a fitted effect of over 60% in size
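Cells (2,000/well) expressing the ELG1-luciferase fusion are dosed by pin tool and kept 16 hr at 37 °C, 5% CO2. Signal comes from ONE-Glo luciferase reagent after 30 min at room temperature.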
Rab9 promoter act: activates the Rab9 promoter | 2.8% of 320,000 active | Huh7 Rab9 promoter-luciferase reporter, luminescence, 24 h | AID 485297 | Potency, µM (doses to about 9.22 µM), hits mostly activators; note: nearly all actives have a fitted effect of over 60% in size
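Quantitative HTS format; Huh7 Rab9-luciferase reporter cells (1500/well) receive compound 2 h post-plating, incubate 24 h at 37 °C, then get luciferase reagent for 10 min before luminescence reading.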
KinaseGlo FLuc: blocks Kinase-Glo luciferase, a counter-screen artifact | Q27757 | Kinase-Glo luciferase, ATP luminescence, 8 min | 0.28% of 200,000 active | AID 1379 | Potency, µM (titrated, usually from 38.3 µM), usual class: inhibitors; note: nearly all actives have a fitted effect of over 60% in size
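Compound is pinned into ATP-containing buffer (10 uM ATP, imidazole pH 7.2, 7 mM MgCl2). Kinase-Glo luciferase reagent is then added. Light output is recorded following an 8-min room-temperature incubation.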
FLuc counter: inhibits or activates purified firefly luciferase, miR-21 counter-screen; P08659; purified FLuc, Km substrates, luminescence inhibition; Potency, µM (doses to about 57.5 µM), most hits filed as inhibitors; 6.9% of 360,000 active; AID 588342; note: nearly all actives have a fitted effect of over 55% in size
Target sequence (P08659 whole entry, looked up): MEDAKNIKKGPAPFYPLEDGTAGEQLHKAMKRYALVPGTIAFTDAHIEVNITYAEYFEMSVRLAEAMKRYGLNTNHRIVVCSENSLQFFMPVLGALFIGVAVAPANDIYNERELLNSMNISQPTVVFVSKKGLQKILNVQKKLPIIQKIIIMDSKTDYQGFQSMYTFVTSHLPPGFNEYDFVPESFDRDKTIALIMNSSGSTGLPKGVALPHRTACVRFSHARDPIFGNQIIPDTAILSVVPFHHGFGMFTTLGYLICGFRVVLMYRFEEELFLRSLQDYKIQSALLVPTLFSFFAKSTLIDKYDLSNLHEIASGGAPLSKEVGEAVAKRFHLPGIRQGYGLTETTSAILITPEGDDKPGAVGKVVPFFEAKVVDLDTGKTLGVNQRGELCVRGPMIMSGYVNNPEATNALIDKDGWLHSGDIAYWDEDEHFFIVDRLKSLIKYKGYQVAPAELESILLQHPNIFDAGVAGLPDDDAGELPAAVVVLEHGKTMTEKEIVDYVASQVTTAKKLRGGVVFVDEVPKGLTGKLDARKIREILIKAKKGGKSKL
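Purified P. pyralis luciferase, 10 nM final, with Km-level 10 uM D-luciferin and 10 uM ATP in 50 mM Tris acetate pH 7.5, 10 mM Mg acetate, 0.01% Tween-20, 0.05% BSA; 6-point qHTS titration about 60 µM downward; luminescence read.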
A number is an active result; - = inactive; ? = inconclusive; . = no result shown; [ ] = remark or other dose. Calls come from the whole dose curve; as a rule, active = well fitted curve in the direction sought with a large enough effect; inconclusive = small, poorly fitted or top-dose-only effect, or another doubt; inactive = no such curve, though single readings can be large; an effect the other way counts as inactive or inconclusive.

SMILES | SMN2 splice up | NPC1 promoter act | ELG1 genotoxic | Rab9 promoter act | KinaseGlo FLuc | FLuc counter
O=C(CSc1ncc(-c2ccccc2)[nH]1)Nc1ccccc1F | - | - | ? | - | - | 26.9µM
FC(F)(F)c1cnc2c(-c3ccc(Cl)cc3Cl)noc2c1 | - | - | - | - | - | -
Cc1cc(C)nc(S/C=C/C(=O)c2ccccc2F)n1 | . | - | ? | - | . | 1.51µM
CCOc1cc(/C=C2\SC(=S)N(NC(=O)c3cccnc3)C2=O)ccc1O | - | - | - | - | - | 27µM
Cc1ccc(-c2nnc(Nc3ccc4c(c3)OCO4)c3ccccc23)cc1S(N)(=O)=O | - | - | - | - | - | 24µM
N/C(Cc1ccc(Cl)cc1Cl)=N\OC(=O)Cc1ccccc1 | - | - | - | - | - | 15µM
CCOc1ncccc1C(=O)Nc1ccc2c(C)cc(=O)oc2c1 | - | 3.5µM | - | ? | - | -
Nc1ccc(O)c2c1C(=O)c1ccccc1C2=O | - | - | - | - | 13µM | ?
CCN(CC)c1ccc(NC(=O)C2=CC=CN3CCS(=O)(=O)N=C23)cc1 | . | - | - | ? | . | 3µM
Cc1ccccc1Cn1cc(NC(=O)c2cc(-c3ccc(Cl)cc3)on2)cn1 | - | . | . | . | . | -
Cc1ccc(N2C(=O)[C@@H]3CSC(c4ccc(C(F)(F)F)cc4)N3C2=O)cc1 (stereo not given in full) | - | . | . | . | . | -
C(=N\N1CCOCC1)/c1cn(-c2ccccc2)nc1-c1ccccc1 | - | - | - | - | - | 24µM
C[C@H]1C[C@H]2[C@H]3CCC4=CC(=O)C=C[C@@]4(C)[C@]3(F)[C@H](O)C[C@]2(C)[C@@]1(O)C(=O)COP(=O)(O)O | -[9.22 µM] | . | . | . | -[7.66 µM] | .
CCC(=O)Nc1cccc(C(=O)/C=C/c2cccs2)c1 | - | - | - | ? | - | 12µM
C/C(=N\NC(=O)C1CC1)c1cccc(NC(=O)c2cccc(Cl)c2)c1 | - | - | - | - | - | ?
CC(=O)c1cccc(NC(=O)CCn2nc(C)c(S(=O)(=O)N(C)C)c2C)c1 | . | . | . | . | . | -
Cc1cc(C)n(-c2nc(Nc3ccccc3)nc(-n3nc(C)cc3C)n2)n1 | - | - | - | - | - | -
Cc1c(C(=O)O)sc2[nH]c(=O)n(Cc3ccccc3)c(=O)c12 | . | - | - | - | . | -
COc1cc(-c2nc(-c3ccc4c(c3)-c3ccccc3S4(=O)=O)c(-c3ccccc3)[nH]2)cc(OC)c1O | - | - | - | - | - | 6.75µM
COc1ccc(Cc2nnc(SCC(=O)Nc3cc(Cl)ccc3C)[nH]c2=O)cc1 | . | - | - | - | . | ?
CC(CCc1ccccc1)NC(=O)C(=O)Nc1ccccc1 (stereo not given) | 14µM | 3.2µM | ? | 2.8µM | - | ?
Nc1nonc1-n1nnc(C(=O)N/N=C/c2cccnc2)c1-c1cccs1 | . | - | - | - | . | ?
O=C(CN1CCN(c2nc(-c3ccccc3)cs2)CC1)Nc1ccc2c(c1)OCO2 | - | - | - | - | - | -
CCc1ccc(NC(=O)CSc2nc3c(sc4ccccc43)c(=O)n2CCCOC(C)C)cc1 | . | . | . | . | . | -
O=C(Nc1ccccc1)N1CCCc2ccccc21 | - | - | - | - | - | -
SMILES | SMN2 splice up | NPC1 promoter act | ELG1 genotoxic | Rab9 promoter act | KinaseGlo FLuc | FLuc counter
O=[N+]([O-])c1ccc(N/N=C/c2ccc(OCc3cccc4ccccc34)cc2)nc1 | - | - | 21µM | - | - | -
CN(c1ccccc1)S(=O)(=O)c1nnc(NC(=O)c2ccco2)s1 | . | - | - | - | . | -
N/C(=N\OC(=O)COc1ccc2ccccc2c1Br)c1ccccn1 | ? | ? | ? | ? | - | 21µM
O=C(/C(=C/O)N=Nc1cccc(C(F)(F)F)c1)c1ccccc1 | - | - | - | - | - | ?
COc1cccc(NC(=S)N2CCC(NC(=O)c3ccco3)CC2)c1 | . | - | - | - | . | -
CCOc1ccc2nc(NC(=O)C3CCCO3)sc2c1 (stereo not given) | . | - | - | - | - | -
CNC(=O)c1c(NC(=O)c2cccc(C)c2)sc2c1CCC2 | . | ? | ? | ? | . | 21µM
Cc1ccc(-c2nc3ncccc3o2)cc1NC(=O)COc1ccc(C(C)C)cc1 | - | . | . | . | . | -
CCC[C@H]1C[C@H](C(=O)N[C@@H]([C@H]2O[C@@H](SC)[C@@H](O)[C@@H](O)[C@@H]2O)[C@H](C)Cl)N(C)C1 | - | . | . | . | - | .
O=C(Nc1ccc2c(c1)OCCO2)c1cncc(Br)c1 | 10µM | 3.5µM | ? | 1.4µM | - | 4.8µM
COCCn1c(C)cc(C2=NNC(=Nc3ccccc3)SC2)c1C | ? | 0.355µM | ? | 0.398µM | - | 0.757µM
COc1ccc(N=C2S/C(=C\c3ccc(C)s3)C(=O)N2CC(C)C)cc1 | - | - | - | - | - | -
COCCn1c(C)cc(C(=O)CSc2ncn[nH]2)c1C | 5.62µM | - | - | - | - | ?
CCc1ccc(CNc2ccc3c(c2)ncn3C)cc1 | 11µM | 2.2µM | ? | 2.8µM | - | 9.5µM
CC1CCc2sc(C(=O)NNC(=S)NCC3CCCO3)cc2C1 (stereo not given) | . | - | - | - | . | -
Cc1ccc(CN2CCSc3ccc(C(=O)N4CCN(c5ccc(Cl)cc5)CC4)cc32)cc1 | - | . | . | . | . | -
CC(=O)c1sc(NC(=O)c2ccc(F)c(S(=O)(=O)N3CCOCC3)c2)nc1C | . | - | - | - | . | 19µM
O=C(Nc1nc2n(n1)C(c1ccc(F)cc1)C=C(c1ccccc1)N2)c1cccc([N+](=O)[O-])c1 (stereo not given) | . | . | . | . | . | -
COC(=O)c1cccc(NC(=O)c2cnccn2)c1 | . | - | - | ? | . | -
Cc1cccc(NC(=O)c2ccc(C)c(S(=O)(=O)N3CCCCC3)c2)n1 | . | - | ? | - | . | ?
O=C(COc1ccc(Cl)cc1)Nc1ncc([N+](=O)[O-])s1 | ? | 0.56µM | ? | ? | - | 4.3µM
CC(=O)CSc1nnc(-c2ccc3c(c2)OCO3)o1 | 14µM | ? | ? | 2.8µM | - | 6.7µM
CN(CCCNC(=O)CCc1cn(C)c2ccccc12)C1CCCCC1 | . | - | - | - | . | -
COc1ccc(CN2C(=O)c3ccccc3C2=O)cc1C(=O)N(C)CC(=O)Nc1ccc(F)cc1 | . | - | - | - | . | -
Brc1ccc(-c2cn3c(n2)SCC3)cc1 | 10µM | 1.1µM | 10µM | 0.71µM | - | 5.4µM
Cc1ccc(C=Nc2ccccc2C#N)s1 | - | - | - | - | - | 1.3µM
Nc1ccc2nc(NC(=O)C3CCCCC3)sc2c1 | 14µM | ? | 21µM | 4.5µM | - | 6.7µM
Cc1nn(-c2ccc(S(=O)(=O)O)cc2)c(O)c1N=Nc1ccc(-c2ccc(N=Nc3ccc4c(S(=O)(=O)O)cc(S(=O)(=O)O)c(N)c4c3O)c(O)c2)cc1O.[Cu].[Cu] | -[9.22 µM] | . | . | . | -[7.66 µM] | .
Cc1cccc(Nc2cc(C)c3c(O)cccc3n2)c1C | - | - | - | - | - | 17µM
